In assay [1] the target is human AKT serine/threonine Kinase 2 (AKT2), AKT2 (gene 208) (UniProt P31751). The experiment in a line: NVS_ENZ_hAKT2: NovaScreen (NVS) Enzymatic Assay for human AKT serine/threonine Kinase 2 (AKT2) (AID 2283141). The method, boiled down: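 Cell-free fluorescence/electrophoretic mobility shift readout of recombinant human AKT2 activity, 1 h after chemical dosing. Duplicate primary screen at 25 uM, then singleton concentration-response up to 50 uM; loss of signal versus DMSO baseline.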

A further assay deals with CDK2 (gene 1017) (UniProt P24941). The experiment in a line: NVS_ENZ_hCDK2: NovaScreen (NVS) Enzymatic Assay for human Cyclin-Cependent Kinase 2 (CDK2) (AID 2283144). The method in brief: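 Compounds screened in duplicate at 25 uM, then in singleton concentration-response to a maximum of 50 uM, against recombinant CDK2; kinase activity read 1 hr after dosing by fluorescence with mobility-shift separation of substrate and product.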

In assay [2] the target is human Casein Kinase 1-delta (CK1D), CSNK1D (gene 1453) (UniProt P48730). The experiment in a line: NVS_ENZ_hCK1D: NovaScreen (NVS) Enzymatic Assay for human Casein Kinase 1-delta (CK1D) (AID 2283148). The method in brief: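 Recombinant human CK1-delta, cell-free; fluorescent substrate with electrophoretic mobility-shift separation of product, read 1 h after dosing. Single 25 uM duplicate screen, then concentration-response up to 50 uM; loss of signal vs DMSO.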

For assay [3], the target named is human Elastase, ELANE (gene 1991) (UniProt P08246). The experiment in a line: NVS_ENZ_hElastase: NovaScreen (NVS) Enzymatic Assay for human Elastase (AID 2283153). The method in brief: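 Concentration-response to 50 uM max, run singly for chemicals passing a threshold (e.g., 30% inhibition) in a duplicate 25 uM single-point screen. Neutrophil-derived human elastase, absorbance read-out of enzyme activity at 1.5 h; DMSO baseline.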

Assay [4] concerns the target human FYN Proto-Oncogene, Src family Tyrosine Kinase (Fyn), FYN (gene 2534) (UniProt P06241). The experiment in a line: NVS_ENZ_hFyn: NovaScreen (NVS) Enzymatic Assay for human FYN Proto-Oncogene, Src family Tyrosine Kinase (Fyn) (AID 2283161). The method in brief:
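Cell-free kinase activity read by fluorescence after mobility-shift separation of substrate and product, 1 h post-dose. Initial single concentration 25 uM in duplicate, then concentration-response follow-up; DMSO baseline.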

The target in assay [5] is human Janus Kinase 2 (Jak2), JAK2 (gene 3717) (UniProt O60674). The experiment in a line: NVS_ENZ_hJak2: NovaScreen (NVS) Enzymatic Assay for human Janus Kinase 2 (Jak2) (AID 2283169). The method in brief: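 Single-point duplicate screen at 25 uM, with hits run in concentration series to a 50 uM top dose. Substrate-product separation by mobility shift with fluorescence detection, 1 h post-dosing; DMSO baseline.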

Assay [6] has as its target Collagenase 3 (Homo sapiens) (UniProt P45452). In words: NVS_ENZ_hMMP13: NovaScreen (NVS) Enzymatic Assay for human Matrix Metalloproteinase-13 (MMP13) (AID 2283182). The method, boiled down:
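Recombinant MMP13 cleaving fluorescent substrate, cell-free, measured 1 h after dosing. Primary duplicate screen at 25 uM; actives tested in concentration-response up to 50 uM; loss of signal relative to DMSO.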

The target of assay [7] is human Caspase 8 (CASP8), CASP8 (gene 841) (UniProt Q14790). In words: NVS_ENZ_hCASP8: NovaScreen (NVS) Enzymatic Assay for human Caspase 8 (CASP8) (AID 2283146). The method in brief: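 The primary screen tested compounds in duplicate at a single 25 uM concentration, with actives followed up in concentration series. Activity of recombinant (E. coli) protease was measured by fluorescence 1 h post-dose, as signal loss against DMSO.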

Assay [8] addresses Glycogen synthase kinase-3 beta (Homo sapiens) (UniProt P49841). The experiment in a line: NVS_ENZ_hGSK3b: NovaScreen (NVS) Enzymatic Assay for human Glycogen Synthase Kinase-3 beta (GSK3b) (AID 2283165). The method in brief: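 Recombinant enzyme with specific fluorescent substrate, 1 h, product separated by electrophoretic mobility shift. Primary duplicate screen at 25 uM; actives (e.g. 30% inhibition) followed in singleton concentration-response to 50 uM. Signal loss fitted versus DMSO.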

Assay [9] has as its target human Dual Specificity Protein Phosphatase 3 (DUSP3), DUSP3 (gene 1845) (UniProt P51452). The experiment in a line: NVS_ENZ_hDUSP3: NovaScreen (NVS) Enzymatic Assay for human Dual Specificity Protein Phosphatase 3 (DUSP3) (AID 2283152). The method in brief: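 Cell-free fluorescence-intensity enzyme activity assay with recombinant protein and substrate; loss of signal fitted relative to DMSO baseline. Primary screen in duplicate at 25 uM, actives then run in concentration series; measured 0 h after dosing.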

The target of assay [10] is human Esterase Plasma (ES), BCHE (gene 590) (UniProt P06276). The experiment in a line: NVS_ENZ_hES: NovaScreen (NVS) Enzymatic Assay for human Esterase Plasma (ES) (AID 2283157). The method, boiled down:
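Human plasma-derived enzyme, cell-free, colorimetric readout at 0.25 h. Primary screen 25 uM in duplicate; hits (e.g. ≥30% inhibition) rerun singleton up to 50 uM. DMSO = negative control/baseline.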

Assay [11] addresses human MAP Kinase-Activated Protein Kinase 2 (MAPKAPK2), MAPKAPK2 (gene 9261) (UniProt P49137). In words: NVS_ENZ_hMAPKAPK2: NovaScreen (NVS) Enzymatic Assay for human MAP Kinase-Activated Protein Kinase 2 (MAPKAPK2) (AID 2283178). The method, boiled down:
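Chemicals screened in duplicate at 25 uM, then to 50 uM top concentration in concentration-response, against recombinant human MAPKAPK2; substrate conversion read 1 hr post-dosing by fluorescence after electrophoretic mobility-shift separation, loss-of-signal relative to DMSO.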

Assay [12] concerns the target human Colony Stimulating Factor 1 Receptor (CSF1R), CSF1R (gene 1436) (UniProt P07333). In words: NVS_ENZ_hCSF1R: NovaScreen (NVS) Enzymatic Assay for human Colony Stimulating Factor 1 Receptor (CSF1R) (AID 2283150). The method in brief:
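Compounds screened in duplicate at 25 uM, then concentration-response (top 50 uM) for those passing threshold such as 30% inhibition; recombinant CSF1R activity measured 1 h post-dosing via fluorescent substrate/product mobility-shift separation, loss of signal versus DMSO.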

The target of assay [13] is human LYN Proto-Oncogene, Src family Tyrosine Kinase (LynA), LYN (gene 4067) (UniProt P07948). In words: NVS_ENZ_hLynA: NovaScreen (NVS) Enzymatic Assay for human LYN Proto-Oncogene, Src family Tyrosine Kinase (LynA) (AID 2283173). The method, boiled down: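 Recombinant kinase with fluorescent substrate; product separated from substrate by electrophoretic mobility shift and read 1 h after dosing. Duplicate screen at 25 uM, then concentration-response up to 50 uM; activity scored as signal loss against DMSO.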

The target in assay [14] is human c-Jun N-terminal Kinases (JNK2), MAPK9 (gene 5601) (UniProt P45984). The experiment in a line: NVS_ENZ_hJNK2: NovaScreen (NVS) Enzymatic Assay for human c-Jun N-terminal Kinases (JNK2) (AID 2283171). The method, boiled down: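 Chemicals first tested in duplicate at 25 uM, then in singleton concentration series up to 50 uM, against extracted JNK2 enzyme. Activity loss read by fluorescence with mobility-shift separation 1 h post-dose; DMSO baseline.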

The target of assay [15] is Histone deacetylase 3 (Homo sapiens) (UniProt O15379). In words: NVS_ENZ_hHDAC3: NovaScreen (NVS) Enzymatic Assay for human Histone Deacetylase 3 (HDAC3) (AID 2283163). The method in brief:
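Cell-free enzyme format: loss of fluorescent product after mobility-shift separation, 1 h incubation, recombinant human HDAC3. Single 25 uM duplicate screen first, then concentration series to a 50 uM top for hits; DMSO as baseline.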

Assay [16] addresses human Insulin Receptor (InsR), INSR (gene 3643) (UniProt P06213). In words: NVS_ENZ_hInsR: NovaScreen (NVS) Enzymatic Assay for human Insulin Receptor (InsR) (AID 2283168). The method, boiled down:
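Cell-free enzyme assay read 1 h post-dose by fluorescence after substrate/product mobility-shift separation. Duplicate 25 uM primary screen, then singleton concentration-response up to 50 uM for compounds passing threshold; loss of signal vs DMSO.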

Assay [17] concerns the target Mitogen-activated protein kinase 3 (Homo sapiens) (UniProt P27361). The experiment in a line: NVS_ENZ_hMAPK3: NovaScreen (NVS) Enzymatic Assay for human Mitogen-Activated Protein Kinase 3 (MAPK 3) (AID 2283177). The method in brief: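 Chemicals were first tested in duplicate at 25 uM, with hits re-run as concentration series (max 50 uM). Recombinant enzyme activity, measured 1 h post-dose in a cell-free format, was read by fluorescence/mobility shift relative to DMSO.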

Experimental findings from PubChem BioAssay (EPA / NIEHS) are described below.

SMILES strings stand for the structures. Inconclusive results are not listed. Activity calls are given as the source filed them. How the source made its calls: active means hit-call score of the fitted dose curve at least 0.9, where 1 is the maximum; inconclusive means response in the unintended direction; inactive means score below 0.9.

human MAP Kinase-Activated Protein Kinase 2 (MAPKAPK2), MAPKAPK2 (gene 9261), sequence (P49137 whole entry, looked up): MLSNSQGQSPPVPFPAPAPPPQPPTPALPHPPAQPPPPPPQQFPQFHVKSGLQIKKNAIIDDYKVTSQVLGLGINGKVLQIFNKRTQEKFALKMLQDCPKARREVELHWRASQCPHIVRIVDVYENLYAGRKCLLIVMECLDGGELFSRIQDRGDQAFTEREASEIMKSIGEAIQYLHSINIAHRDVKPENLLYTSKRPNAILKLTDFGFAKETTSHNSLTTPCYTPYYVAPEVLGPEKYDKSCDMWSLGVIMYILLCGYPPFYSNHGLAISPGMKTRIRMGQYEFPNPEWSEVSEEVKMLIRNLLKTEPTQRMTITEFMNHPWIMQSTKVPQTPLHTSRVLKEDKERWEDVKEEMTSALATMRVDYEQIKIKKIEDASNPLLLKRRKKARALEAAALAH
human Elastase, ELANE (gene 1991), sequence (P08246 whole entry, looked up): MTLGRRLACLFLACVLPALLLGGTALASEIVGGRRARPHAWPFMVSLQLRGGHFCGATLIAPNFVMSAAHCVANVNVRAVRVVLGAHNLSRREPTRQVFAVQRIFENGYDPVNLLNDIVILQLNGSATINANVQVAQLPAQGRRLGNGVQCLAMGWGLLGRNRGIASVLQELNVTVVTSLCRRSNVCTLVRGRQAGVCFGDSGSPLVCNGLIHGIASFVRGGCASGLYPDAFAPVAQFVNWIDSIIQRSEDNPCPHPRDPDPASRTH
human Dual Specificity Protein Phosphatase 3 (DUSP3), DUSP3 (gene 1845), sequence (P51452 whole entry, looked up): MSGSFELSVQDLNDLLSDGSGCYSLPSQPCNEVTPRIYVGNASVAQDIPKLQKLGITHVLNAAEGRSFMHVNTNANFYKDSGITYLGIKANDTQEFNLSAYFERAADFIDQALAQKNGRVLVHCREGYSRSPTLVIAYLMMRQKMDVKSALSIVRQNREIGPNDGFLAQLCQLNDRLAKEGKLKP
human Casein Kinase 1-delta (CK1D), CSNK1D (gene 1453), sequence (P48730 whole entry, looked up): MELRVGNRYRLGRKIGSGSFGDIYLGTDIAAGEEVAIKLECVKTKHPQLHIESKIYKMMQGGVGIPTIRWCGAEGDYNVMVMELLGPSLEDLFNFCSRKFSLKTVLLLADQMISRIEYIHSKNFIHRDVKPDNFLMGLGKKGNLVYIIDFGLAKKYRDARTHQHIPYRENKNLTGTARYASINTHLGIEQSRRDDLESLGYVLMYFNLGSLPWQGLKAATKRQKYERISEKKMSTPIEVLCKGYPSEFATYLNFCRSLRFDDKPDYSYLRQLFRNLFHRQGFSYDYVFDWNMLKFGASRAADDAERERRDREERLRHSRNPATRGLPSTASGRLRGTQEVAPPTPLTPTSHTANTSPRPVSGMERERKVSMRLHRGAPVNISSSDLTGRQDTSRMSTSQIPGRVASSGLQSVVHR
human Janus Kinase 2 (Jak2), JAK2 (gene 3717), sequence (O60674 whole entry, looked up): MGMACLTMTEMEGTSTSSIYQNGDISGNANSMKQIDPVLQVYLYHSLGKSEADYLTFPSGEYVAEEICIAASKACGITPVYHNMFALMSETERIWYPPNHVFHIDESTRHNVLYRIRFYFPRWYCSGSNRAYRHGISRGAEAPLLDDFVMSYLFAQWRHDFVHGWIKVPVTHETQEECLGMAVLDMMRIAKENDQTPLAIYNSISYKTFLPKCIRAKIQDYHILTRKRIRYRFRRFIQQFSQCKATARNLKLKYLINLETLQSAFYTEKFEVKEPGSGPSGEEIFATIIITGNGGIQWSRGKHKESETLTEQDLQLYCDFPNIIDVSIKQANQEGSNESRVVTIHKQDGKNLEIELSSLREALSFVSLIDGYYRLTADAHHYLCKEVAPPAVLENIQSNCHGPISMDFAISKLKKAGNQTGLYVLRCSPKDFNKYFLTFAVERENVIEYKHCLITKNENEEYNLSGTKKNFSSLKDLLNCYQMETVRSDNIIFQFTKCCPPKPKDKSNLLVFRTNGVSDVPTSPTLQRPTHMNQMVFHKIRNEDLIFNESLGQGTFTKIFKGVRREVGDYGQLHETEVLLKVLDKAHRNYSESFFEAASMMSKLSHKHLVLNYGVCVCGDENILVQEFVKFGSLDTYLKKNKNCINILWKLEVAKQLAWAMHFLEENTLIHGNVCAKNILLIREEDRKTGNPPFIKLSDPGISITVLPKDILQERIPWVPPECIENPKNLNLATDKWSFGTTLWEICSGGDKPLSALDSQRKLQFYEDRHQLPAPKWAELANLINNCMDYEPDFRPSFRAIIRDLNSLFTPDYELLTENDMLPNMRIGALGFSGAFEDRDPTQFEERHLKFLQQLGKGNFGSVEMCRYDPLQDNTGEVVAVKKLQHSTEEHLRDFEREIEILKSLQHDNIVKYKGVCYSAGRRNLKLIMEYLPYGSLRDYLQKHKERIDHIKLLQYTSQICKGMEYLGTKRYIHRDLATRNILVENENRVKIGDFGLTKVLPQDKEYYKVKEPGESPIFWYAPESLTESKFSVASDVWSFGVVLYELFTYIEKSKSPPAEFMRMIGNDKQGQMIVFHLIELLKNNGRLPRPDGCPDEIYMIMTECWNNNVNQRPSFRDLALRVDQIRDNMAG
Glycogen synthase kinase-3 beta (Homo sapiens), sequence (P49841 whole entry, looked up): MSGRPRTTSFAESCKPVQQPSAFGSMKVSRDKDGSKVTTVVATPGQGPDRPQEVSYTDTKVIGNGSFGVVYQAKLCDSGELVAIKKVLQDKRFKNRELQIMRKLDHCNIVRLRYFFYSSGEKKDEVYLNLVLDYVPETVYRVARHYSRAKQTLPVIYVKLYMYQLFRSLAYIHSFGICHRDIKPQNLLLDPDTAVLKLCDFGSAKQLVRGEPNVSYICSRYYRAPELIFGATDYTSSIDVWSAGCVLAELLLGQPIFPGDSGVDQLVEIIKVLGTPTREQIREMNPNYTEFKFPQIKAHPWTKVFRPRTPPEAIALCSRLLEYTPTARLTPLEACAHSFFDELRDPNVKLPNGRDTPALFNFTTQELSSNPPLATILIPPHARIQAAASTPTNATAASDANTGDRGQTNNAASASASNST
human AKT serine/threonine Kinase 2 (AKT2), AKT2 (gene 208), sequence (P31751 whole entry, looked up): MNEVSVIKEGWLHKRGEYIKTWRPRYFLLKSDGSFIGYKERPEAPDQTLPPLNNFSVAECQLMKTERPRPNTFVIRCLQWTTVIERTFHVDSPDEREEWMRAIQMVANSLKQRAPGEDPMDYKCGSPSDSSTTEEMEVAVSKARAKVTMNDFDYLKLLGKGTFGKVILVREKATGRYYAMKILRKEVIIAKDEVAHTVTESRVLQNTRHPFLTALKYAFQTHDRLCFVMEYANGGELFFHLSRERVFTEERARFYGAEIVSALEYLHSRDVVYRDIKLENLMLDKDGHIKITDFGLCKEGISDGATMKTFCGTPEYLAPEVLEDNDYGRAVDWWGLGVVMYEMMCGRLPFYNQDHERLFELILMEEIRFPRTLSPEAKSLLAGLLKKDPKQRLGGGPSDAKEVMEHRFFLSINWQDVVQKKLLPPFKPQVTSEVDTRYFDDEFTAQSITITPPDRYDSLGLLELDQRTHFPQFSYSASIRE
human Esterase Plasma (ES), BCHE (gene 590), sequence (P06276 whole entry, looked up): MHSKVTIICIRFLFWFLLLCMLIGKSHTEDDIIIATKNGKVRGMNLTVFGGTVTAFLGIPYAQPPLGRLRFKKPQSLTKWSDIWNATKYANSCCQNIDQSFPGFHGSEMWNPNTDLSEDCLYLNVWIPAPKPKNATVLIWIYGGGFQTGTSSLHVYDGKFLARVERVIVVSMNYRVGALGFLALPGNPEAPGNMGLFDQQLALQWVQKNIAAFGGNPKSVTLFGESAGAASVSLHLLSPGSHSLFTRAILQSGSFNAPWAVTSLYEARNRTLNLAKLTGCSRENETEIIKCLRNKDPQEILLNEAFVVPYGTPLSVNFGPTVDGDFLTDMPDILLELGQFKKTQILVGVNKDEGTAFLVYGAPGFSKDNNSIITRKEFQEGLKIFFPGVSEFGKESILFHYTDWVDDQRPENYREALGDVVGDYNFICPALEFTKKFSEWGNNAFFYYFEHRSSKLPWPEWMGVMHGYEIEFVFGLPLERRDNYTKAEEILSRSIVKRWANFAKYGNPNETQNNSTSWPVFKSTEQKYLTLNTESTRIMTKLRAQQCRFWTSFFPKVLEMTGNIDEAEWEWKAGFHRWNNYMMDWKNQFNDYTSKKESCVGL
Mitogen-activated protein kinase 3 (Homo sapiens), sequence (P27361 whole entry, looked up): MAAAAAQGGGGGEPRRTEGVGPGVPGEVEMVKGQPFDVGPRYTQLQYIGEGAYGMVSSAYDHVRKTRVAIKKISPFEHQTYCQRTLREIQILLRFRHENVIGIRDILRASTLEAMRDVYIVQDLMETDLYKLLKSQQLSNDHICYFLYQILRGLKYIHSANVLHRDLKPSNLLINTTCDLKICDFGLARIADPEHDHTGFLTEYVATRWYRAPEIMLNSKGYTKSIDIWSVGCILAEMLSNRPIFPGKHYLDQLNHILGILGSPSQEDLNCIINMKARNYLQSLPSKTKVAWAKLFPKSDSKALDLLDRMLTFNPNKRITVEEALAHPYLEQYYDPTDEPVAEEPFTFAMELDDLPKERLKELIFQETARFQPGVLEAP
human c-Jun N-terminal Kinases (JNK2), MAPK9 (gene 5601), sequence (P45984 whole entry, looked up): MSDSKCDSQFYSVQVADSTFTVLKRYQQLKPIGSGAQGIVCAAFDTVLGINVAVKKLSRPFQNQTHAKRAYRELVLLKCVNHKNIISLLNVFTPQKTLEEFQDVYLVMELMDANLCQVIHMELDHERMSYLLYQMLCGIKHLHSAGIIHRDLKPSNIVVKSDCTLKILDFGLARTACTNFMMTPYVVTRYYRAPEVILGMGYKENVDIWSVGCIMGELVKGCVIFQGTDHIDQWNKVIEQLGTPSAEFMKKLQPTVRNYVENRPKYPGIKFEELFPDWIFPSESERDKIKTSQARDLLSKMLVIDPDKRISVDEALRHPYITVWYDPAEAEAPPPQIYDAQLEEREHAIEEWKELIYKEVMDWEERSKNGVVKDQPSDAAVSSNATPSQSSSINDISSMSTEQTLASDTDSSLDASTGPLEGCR

By AC50 is commonly meant the concentration giving half of the maximal activity seen. As for `CC1=C(/C=C/C(C)=C/C=C/C(C)=C/CO)C(C)(C)CCC1`, the compound was called inactive (in assay [1]; in the assay with CDK2 (gene 1017); in [2]; in [4]; in assay [5]). For the same compound, the AC50 in assay [3] was 21.8 µM (active); in assay [6], 18.2 µM (active).
For the compound `O=C(O)Cc1ccccc1Nc1c(Cl)cccc1Cl`, in assay [7], the AC50 is 12.3 µM (active).
For the compound `CC(=O)C(C)=CC1C(C)=CCCC1(C)C` (stereo not given), the compound was called inactive in assay [2] and in assay [8].
For `CCCCCCCCCCCCCCCCCC(=O)O`, the results for the AC50 in [9] and in [3] were 19.6 µM (active) and 7.85 µM (active), respectively. For the same compound, the outcome in assay [5] was inactive.
Consider `CCCCC(CC)COC(=O)CC(C(=O)OCC(CC)CCCC)S(=O)(=O)O` (stereo not given), for which the AC50 in assay [9] was 14.7 µM (active); in [3], 25 µM (active). In addition, the call in assay [10] was inactive.
On to `CCOC(=O)CCC(=O)OCC`, for which the compound was called inactive in assay [1] and in assay [11].
Turning to `NS(=O)(=O)c1cc2c(cc1Cl)NCNS2(=O)=O`, the result in assay [12] and in assay [8] was inactive.
Consider `Cc1nc(-c2ccc3c(c2)CCN(CCC2CCC(NC(=O)/C=C/c4ccc(F)cc4)CC2)CC3)no1` (stereo not given), for which the figures for the AC50 in assay [3], in [5] and in assay [6] were 18.3 µM (active), 17.1 µM (active) and 5.67 µM (active), respectively.
For `Nc1ccc2c(c1)C(=O)c1ccccc1C2=O`, the AC50 was 15.5 µM (active) in assay [3] and 16.5 µM (active) in assay [11].
Regarding `CC(=O)Oc1ccccc1C(=O)O`, the result in assay [12], in assay [8] and in assay [13] was inactive.
On to `Cc1ccccc1Cl`, for which the outcome in [2] was inactive.
For `Nc1ccccc1N`, the AC50 in [9] is 16.4 µM (active); in [10], 17.6 µM (active); in assay [8], 22.3 µM (active).
For the compound `NCCO`, the result in assay [2], in [4], in [8] and in assay [14] was inactive.
In the case of `CC(C)c1ccc(C(=O)N=C(N)N)cc1S(C)(=O)=O`, the result in assay [15] and in assay [11] was inactive.
With `CC(=O)OCCOCCOCCOC(C)=O`, the compound was classed as inactive in assay [16].
`O=C(O)CCCCC(=O)O`: the compound was classed as inactive in [16] and in [17].
Take `CCCCCCCCCCCCCCCC`: in assay [5], the call was inactive.
`CCOC(=O)C(C)(C)Oc1ccc(Cl)cc1`: the result in assay [5] was inactive.
For `Cc1ccc(C(C)C)c(O)c1`, the call in [14] was inactive.
For `Cc1ccc(Cl)cc1`, in assay [17], the call was inactive.
